Molecules are shown by their SMILES. Results filed as inconclusive are left out. Activity calls are given as the source filed them. Unless noted, the call rests on the fitted dose curve; in most records, active means well fitted curve in the direction sought with a large enough effect in the repeat runs; inconclusive means weak or mixed curves; inactive means no such curve, though single readings can be large; an effect the other way counts as inactive or inconclusive.

These results are taken from PubChem BioAssay (Tox21).

Experiment [1] is described as follows: qHTS assay for small molecule agonists of the p53 signaling pathway (AID 651631; calls by dose curve; further: nearly all actives have a fitted effect of over 15% in size; further: potency means the concentration at half of the fitted maximal effect). An outline of the steps:
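Stably transfected HCT-116 cells (beta-lactamase behind p53 response elements) get compounds after a 5 h settling period; 16 h later at 37 °C, FRET substrate is loaded and fluorescence read after 2 h.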

Experiment [2] in a line: qHTS assay for small molecules that induce genotoxicity in human embryonic kidney cells expressing luciferase-tagged ATAD5 (AID 651632). Further: nearly all actives have a fitted effect of over 15% in size. An outline of the steps: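 Luminescent reporter readout, HEK293T ATAD5-luc line: 16 hr drug exposure (37C, 5% CO2) followed by Amplite, 30 min RT.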
A short description of experiment [3]: qHTS assay for small molecule agonists of the p53 signaling pathway - cell viability (AID 651633; calls by dose curve; further: nearly all actives have a fitted effect of over 30% in size; further: potency means the concentration at half of the fitted maximal effect). An outline of the steps: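 p53RE-bla cells were treated with compound for 16 hours at 37 C. Cytotoxicity was then measured as CellTiter-Glo luminescence after 30 min at room temperature.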
Experiment [4] is described as follows: qHTS assay for small molecules that induce genotoxicity in human embryonic kidney cells expressing luciferase-tagged ATAD5 - cell viability (AID 651634; calls by dose curve; further: nearly all actives have a fitted effect of over 25% in size). In short, it runs like this:
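Viability read: CellTiter-Fluor fluorescence, 30 min at 37C. Cells: HEK293T, luciferase-tagged ATAD5. Exposure: 15.5 hr, 37C, 5% CO2, compound or DMSO vehicle.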

A short description of experiment [5]: qHTS assay for small molecule disruptors of the mitochondrial membrane potential - cell viability (AID 720634; calls by dose curve; further: nearly all actives have a fitted effect of over 20% in size; further: potency means the concentration at half of the fitted maximal effect). An outline of the steps: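 HepG2, 1 hr compound, 37 C. ATP luminescence via CellTiter-Glo, 30 min RT, same well as m-MPI.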
The nature of experiment [6]: qHTS assay for small molecule disruptors of the mitochondrial membrane potential (AID 720635). Further: potency means the concentration at half of the fitted maximal effect. An outline of the steps:
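HepG2 cells exposed to compound 1 hr at 37C, then Mito-MPS dye 30 min. Ratio read of aggregate (540/590 nm) versus monomer (490/535 nm) fluorescence.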

The nature of experiment [7]: qHTS assay to test for compound auto fluorescence at 590 nm (red) in HepG2 cells (AID 720674). An outline of the steps: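 Seeding: 2,000 HepG2 cells/well, MEM/10% FBS, overnight 37 C. Dosing: compound vs DMSO. Incubation: 1 hr, 37 C, 5% CO2. Read: fluorescence 540 ex/590 em, Rose Bengal sodium as red reference.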
Experiment [8] in a line: qHTS assay to test for compound auto fluorescence at 535 nm (green) in HepG2 cells (AID 720675).
Experiment [9] is described as follows: qHTS assay to test for compound auto fluorescence at 460 nm (blue) in HEK293 cells (AID 720678). In short, it runs like this:
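After cell attachment (4-5 hr, 37C), compounds were pinned onto HEK293 monolayers in 10% dialyzed FBS medium. The blue channel (405/460 nm) was read following overnight culture. Equivalency was calculated against triamterene.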

The nature of experiment [10]: qHTS assay to test for compound auto fluorescence at 590 nm (red) in HEK293 cells (AID 720679). In short, it runs like this: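 Plates of HEK293 cells (10% dialyzed FBS) are treated with 23 nL compound or DMSO vehicle after a 4-5 hr attachment period, incubated overnight at 37C, and read for red fluorescence at 540/590nm.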
The nature of experiment [11]: qHTS assay to test for compound auto fluorescence at 535 nm (green) in HEK293 cells (AID 720680).
The nature of experiment [12]: qHTS assay to test for compound auto fluorescence at 460 nm (blue) in HEK293 cell free culture (AID 720681). An outline of the steps: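 Compounds were added to cell-free DMEM with 10% FBS and fluorescence read directly. The blue channel used 405 nm excitation and 460 nm emission, with triamterene as the reference fluorophore.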
The nature of experiment [13]: qHTS assay to test for compound auto fluorescence at 535 nm (green) in HEK293 cell free culture (AID 720682). An outline of the steps:
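Using fluorescein as calibrant, autofluorescence was quantified at 485/535 nm in cell-free DMEM containing 10% FBS after pintool addition of compound or vehicle.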

Experiment [14] can be described thus: qHTS assay to test for compound auto fluorescence at 590 nm (red) in HEK293 cell free culture (AID 720683). An outline of the steps:
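Cell-free wells of DMEM with 10% FBS received compound, and intrinsic fluorescence was read at excitation/emission 540/590 nm. Values expressed as equivalence to Rose Bengal sodium.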

Experiment [15] in a line: qHTS assay to test for compound auto fluorescence at 590 nm (red) in HepG2 cell free culture (AID 720684). An outline of the steps:
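Compounds are added to culture medium (MEM, 10% FBS) lacking cells, then fluorescence is read at excitation 540 nm, emission 590 nm, with Rose Bengal sodium as the equivalency standard.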

Experiment [16] in a line: qHTS assay to test for compound auto fluorescence at 460 nm (blue) in HepG2 cell free culture (AID 720685). An outline of the steps:
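Compound (23 nL) or DMSO pinned into cell-free MEM with 10% FBS; blue fluorescence read at 405/460 nm excitation/emission, expressed as auto-fluorescence equivalency to triamterene.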

Experiment [17] can be described thus: qHTS assay to test for compound auto fluorescence at 535 nm (green) in HepG2 cell free culture (AID 720686).
The target in experiment [18] is Glucocorticoid receptor (Homo sapiens) (UniProt P04150). Description: qHTS assay to identify small molecule agonists of the glucocorticoid receptor (GR) signaling pathway (AID 720691; active means well fitted activation curve with a large enough effect in the signal ratio in the repeat runs, not every such curve was filed as active; the % refers to the signal ratio). An outline of the steps:
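qHTS in GR-bla HeLa cells: 4 h settling at 37 C/5% CO2, 18 h compound incubation at 37 C, 2 h LiveBLAzer B/G FRET substrate at room temperature, fluorescence intensity measured.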

For experiment [19] the target is unchanged. In words: qHTS assay to identify small molecule antagonists of the glucocorticoid receptor (GR) signaling pathway (AID 720692; active means well fitted inhibition curve with a large enough effect in the signal ratio in the repeat runs, not every such curve was filed as active; the % refers to the signal ratio). In short, it runs like this:
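Inhibition of glucocorticoid signalling is measured in HeLa cells with a GRE-controlled beta-lactamase reporter; cells are co-treated with compound and 5 nM dexamethasone (final) for 18 h before FRET substrate readout.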

The nature of experiment [20]: qHTS assay to test for compound auto fluorescence at 460 nm (blue) in HepG2 cells (AID 720687). An outline of the steps: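 HepG2 cells in MEM with 10% FBS, attached overnight at 37 C, were exposed to compound or DMSO for 1 hr at 37 C, 5% CO2. Blue fluorescence was read at 405/460 nm, with triamterene as reference fluorophore.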

Glucocorticoid receptor (Homo sapiens), sequence (P04150 whole entry, looked up): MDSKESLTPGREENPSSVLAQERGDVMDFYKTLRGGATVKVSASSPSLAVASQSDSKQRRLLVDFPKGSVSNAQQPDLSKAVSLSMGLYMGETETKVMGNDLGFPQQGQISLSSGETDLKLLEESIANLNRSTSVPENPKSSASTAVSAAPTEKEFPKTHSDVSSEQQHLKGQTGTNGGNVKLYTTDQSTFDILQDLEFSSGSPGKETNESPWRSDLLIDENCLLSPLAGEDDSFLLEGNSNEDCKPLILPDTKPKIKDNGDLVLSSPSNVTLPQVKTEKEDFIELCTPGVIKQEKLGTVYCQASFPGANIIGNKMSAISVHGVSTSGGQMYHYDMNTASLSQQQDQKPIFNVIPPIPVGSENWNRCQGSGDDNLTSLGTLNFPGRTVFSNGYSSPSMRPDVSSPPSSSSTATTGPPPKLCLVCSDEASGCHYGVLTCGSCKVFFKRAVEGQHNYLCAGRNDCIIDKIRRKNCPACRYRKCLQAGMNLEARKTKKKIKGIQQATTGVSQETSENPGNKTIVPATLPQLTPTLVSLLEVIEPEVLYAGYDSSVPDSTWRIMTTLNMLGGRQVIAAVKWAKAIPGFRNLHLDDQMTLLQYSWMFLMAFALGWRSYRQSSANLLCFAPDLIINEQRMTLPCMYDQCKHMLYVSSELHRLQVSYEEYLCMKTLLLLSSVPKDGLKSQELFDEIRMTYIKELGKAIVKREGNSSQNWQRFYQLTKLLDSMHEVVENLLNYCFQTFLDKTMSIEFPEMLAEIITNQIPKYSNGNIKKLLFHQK

As to `CC(Cl)Cl`, the Potency entry in experiment [1], in [2], in experiment [3], in experiment [4], in experiment [5] and in experiment [6] was “inactive” in each case. Also, the outcome in experiment [7], in experiment [8], in experiment [9], in [10], in [11] and in experiment [12] was inactive. Also, the outcome in [13], in experiment [14], in experiment [15], in experiment [16], in [17] and in experiment [18] was inactive.
On to `CNC(C)Cc1ccccc1OC` (centres undefined), for which the Potency result in experiment [1], in experiment [2], in [3], in experiment [4], in [5] and in [6] was “inactive” each time. For the same molecule, the Potency result in experiment [19] was “inactive”. Moreover, the outcome in experiment [7], in experiment [8], in experiment [9], in experiment [10], in [11] and in experiment [12] was inactive. In addition, the molecule was classed as inactive in experiment [13], in experiment [14], in experiment [15], in experiment [16] and in experiment [17].
As for `Nc1nc(=S)[nH][nH]1`, the Potency entry in [1], in [2], in [3], in experiment [4], in [5] and in experiment [6] was “inactive” throughout. Also, the outcome in [7], in [8], in experiment [9], in [10], in experiment [11] and in [13] was inactive. In addition, the molecule was classed as inactive in [14], in experiment [15], in experiment [16], in experiment [17], in experiment [20] and in experiment [18].
As to `COc1cc(CC(C)N)cc2c1OCO2` (centres undefined), the Potency result in experiment [1], in experiment [2], in experiment [3], in [4], in experiment [5] and in experiment [6] was “inactive” in each case. Moreover, in experiment [19], the Potency result was “inactive”. The molecule was called inactive in experiment [7], in experiment [8], in [9], in experiment [10], in [11] and in [12]. The outcome in experiment [13], in experiment [14], in experiment [15], in [16], in [17] and in experiment [20] was inactive. For the same molecule, the outcome in [18] was inactive.
Regarding `Brc1ccccc1`, the Potency entry in experiment [1], in [2], in experiment [3], in [4], in [5] and in experiment [6] was “inactive” each time. Further, the Potency result in experiment [19] was “inactive”. Moreover, the call in [7], in experiment [8], in experiment [10], in experiment [11], in experiment [12] and in [13] was inactive. Moreover, the molecule was classed as inactive in experiment [14], in [15], in [16], in [17], in experiment [20] and in experiment [18].
`O=NN1CCCCCC1`: the Potency entry in experiment [1], in experiment [2], in experiment [3], in experiment [4], in experiment [5] and in experiment [6] was “inactive” throughout. For the same molecule, the result in experiment [7], in experiment [8], in experiment [9], in [10], in experiment [11] and in [14] was inactive. Besides, the molecule was classed as inactive in experiment [15], in [16], in experiment [17], in [20] and in [18].
In the case of `C=CC(C)=O`, the Potency result in experiment [1], in experiment [2], in experiment [3], in [4], in experiment [5] and in experiment [6] was “inactive” throughout. Besides, the result in experiment [8], in experiment [11], in experiment [13], in experiment [14], in experiment [15] and in experiment [16] was inactive. Also, the outcome in [17], in experiment [20] and in experiment [18] was inactive.
For `N#Cc1cc(I)c(O)c(I)c1`, the Potency in experiment [1] is 4.33 µM (active); in experiment [3], 34.4 µM (active); in [5], 4.33 µM (active); in [6], 3.44 µM (active). The Potency entry in experiment [2] and in experiment [4] was “inactive” in each case. The result in experiment [7], in experiment [8], in experiment [9], in [10], in experiment [11] and in experiment [12] was inactive. Also, the result in [13], in experiment [14], in [15], in [16], in [17] and in [20] was inactive. For the same molecule, the result in experiment [18] was inactive.
